The values below come from the supplement of paper PMC6555819.

Holding throughout (test): PBM binding z-score (relative to random genomic background probes); higher = stronger binding; sequences stand for … in GC…GCGATTGACAGCGTAGAATGAAGG
Experiment [1] deals with FXR:RXRa (NR concentration 270 nM, RXRa partner concentration 90 nM). In a few lines:
(§1)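 Custom Agilent 4×180K protein-binding microarrays carried double-stranded probes. Their 34-nt variable regions held direct-repeat seeds, single-nucleotide variants, half-site ablations and random human genomic background sequences. Arrays were incubated 1 h with ligand-free nuclear receptor dimers in PBS pH 7.4, 2% milk, 0.02% Triton X-100, 1 mM DTT, 0.2 mg/mL BSA and 0.4 mg/ml salmon testes DNA. Antibodies against each partner (one per run) detected binding, and scanned fluorescence was regression-normalized. Binding z-scores use random background probes as reference.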

Experiment [2] deals with LXRa:RXRa (NR concentration 270 nM, RXRa partner concentration 90 nM). In a few lines:
as §1

Experiment [3] concerns LXRa homodimer (NR concentration 270 nM). The procedure, abridged:
as §1

The subject of experiment [4] is LXRb:RXRa (NR concentration 270 nM, RXRa partner concentration 90 nM). The procedure, abridged: as §1
In experiment [5] the test system is LXRb homodimer (NR concentration 270 nM). In a few lines: as §1
The test system of experiment [6] is PPARa:RXRa (NR concentration 270 nM, RXRa partner concentration 90 nM). In a few lines:
as §1

The test system of experiment [7] is PPARg:RXRa (NR concentration 180 nM, RXRa partner concentration 90 nM). The procedure, abridged: as §1
The subject of experiment [8] is PPARg:RXRa 270nM:90nM, anti-RXR (NR concentration 270 nM, RXRa partner concentration 90 nM). The procedure, abridged:
as §1

Experiment [9] relates to PPARg:RXRa 30nM:10nM, anti-RXR (NR concentration 30 nM, RXRa partner concentration 10 nM). In a few lines: as §1
The test system of experiment [10] is PPARg:RXRa 90nM:30nM, anti-RXR (NR concentration 90 nM, RXRa partner concentration 30 nM). In a few lines:
as §1

In experiment [11] the test system is PPARg:RXRa DBDmut IVT, anti-RXR (DBD mutation: RXRa K156A/R161A, NR concentration 270 nM, RXRa partner concentration 90 nM). The procedure, abridged:
as §1

Experiment [12] concerns PPARg:RXRa IVT, anti-PPARg (NR concentration 270 nM, RXRa partner concentration 90 nM). In a few lines:
as §1

For experiment [13], the system named is PPARg DBDmut:RXRa IVT, anti-PPARg (DBD mutation: PPARg1 K132A/R137A, NR concentration 270 nM, RXRa partner concentration 90 nM). The procedure, abridged:
as §1

Experiment [14] concerns PPARg DBDmut IVT, anti-PPARg (DBD mutation: PPARg1 K132A/R137A, NR concentration 270 nM). In a few lines:
as §1

The test system of experiment [15] is PPARg homodimer (NR concentration 180 nM). The procedure, abridged:
as §1

The test system of experiment [16] is PXR:RXRa (NR concentration 270 nM, RXRa partner concentration 90 nM). In a few lines: as §1
For experiment [17], the system named is PXR homodimer (NR concentration 270 nM). In a few lines: as §1
The test system of experiment [18] is RARa:RXR (NR concentration 270 nM, RXRa partner concentration 90 nM). The procedure, abridged:
as §1

Experiment [19] deals with RARa homodimer (NR concentration 270 nM). In a few lines:
as §1

The subject of experiment [20] is RARb:RXRa (NR concentration 270 nM, RXRa partner concentration 90 nM). The procedure, abridged:
as §1

For TTACAAAGGTGAAGGTCGTTGATCCCTCTGTAGA, the PBM binding z-score in [1] is 3.61; in experiment [2], 2.92; in experiment [3], 0.147; in experiment [4], 2.33; in [5] it was -0.453; in experiment [6], 3.81. Also, the PBM binding z-score was determined as 3.92 in experiment [7]; 4.48 in [8]; 2.28 in [9]; 4.11 in experiment [10]; 2.62 in [11]; 3.97 in experiment [12]. The PBM binding z-score was determined as 0.246 in experiment [13]; 0.134 in experiment [14]; 1.47 in [15]; 2.32 in experiment [16]; 0.241 in experiment [17]; 2.74 in experiment [18]. Further, the results for the PBM binding z-score in experiment [19] and in experiment [20] were 0.198 and 3.56, respectively.
Turning to CGAACGAGGGCATGAGTCGATAGCAAATGCCGAT, the PBM binding z-score in experiment [1] is 0.37; in experiment [2] it was 0.268; in [3], -0.569; in [4], -0.0412; in experiment [5], -0.951; in experiment [6], 1.48. The PBM binding z-score in experiment [7] stood at 1.74; in [8], 2.28; in [9], 0.37; in [10], 1.93; in experiment [11] it was 2.97; in [12], 1.89. Also, the PBM binding z-score is -0.75 in [13]; -0.876 in experiment [14]; 0.211 in [15]; 0.0627 in experiment [16]; -0.737 in [17]; 0.1 in [18]. Moreover, the PBM binding z-score in experiment [19] is -0.456; in experiment [20], 1.81.
With TCATATAGCTAAATGCTAGGTGAAAGTCCGATCT, the PBM binding z-score is 0.567 in experiment [1]; 0.2 in experiment [2]; -0.0142 in experiment [3]; 0.288 in experiment [4]; -0.55 in experiment [5]; 0.6 in experiment [6]. The PBM binding z-score amounted to 0.313 in experiment [7]; 1.67 in experiment [8]; 2.82 in experiment [9]; 2.07 in experiment [10]; 1.45 in [11]; 0.452 in experiment [12]. Also, the PBM binding z-score in experiment [13] is 0.679; in [14] it was 0.932; in [15] it was 0.101; in experiment [16], 0.31; in experiment [17], -0.278; in [18] it was 0.514. In addition, the PBM binding z-score was -0.0788 in experiment [19] and 0.00512 in experiment [20].
With ACTATTAGTTGAGACGAGGACAACCGATAGGTTG, the PBM binding z-score in [1] was 0.431; in experiment [2] it was 0.148; in experiment [3], 0.167; in [4], -0.324; in experiment [5], 0.49; in [6] it was -0.169. Moreover, the PBM binding z-score in experiment [7] is 0.659; in [8], -0.132; in [9], 0.0741; in experiment [10] it was 0.0272; in experiment [11] it was 0.000503; in experiment [12], 0.208. For the same sequence, the PBM binding z-score is 0.291 in [13]; 0.661 in experiment [14]; 0.842 in experiment [15]; 0.431 in experiment [16]; 0.155 in experiment [17]; 1.33 in experiment [18]. For the same sequence, the values for the PBM binding z-score in experiment [19] and in experiment [20] were 0.918 and 0.366, respectively.
Take ATCTCTATGTAAAGTTCAGTGAAAGATCGATAGA: the PBM binding z-score is 0.881 in [1]; 1.72 in experiment [2]; 1.66 in [3]; 1.17 in [4]; 0.525 in [5]; 1.87 in experiment [6]. Moreover, the PBM binding z-score in [7] was 2.59; in [8] it was 3.76; in experiment [9] it was 2.03; in experiment [10], 3.82; in [11] it was -0.231; in experiment [12], 0.863. For the same sequence, the PBM binding z-score in [13] stood at 0.912; in experiment [14], 1.04; in [15], 1.11; in experiment [16], 1.92; in experiment [17], 2.03; in experiment [18] it was 1.18. The PBM binding z-score in experiment [19] amounted to 1.46; in experiment [20], 2.55.
On to TAGCCTAGGTCAAATCGGGCCAGTATACGCTATA, for which the PBM binding z-score worked out at 5.06 in experiment [1]; 4.49 in [2]; 0.78 in [3]; 3.26 in [4]; 0.87 in experiment [5]; 4.1 in experiment [6]. Besides, the PBM binding z-score in [7] came out at 2.33; in [8], 2.88; in experiment [9], 0.735; in experiment [10], 2.01; in experiment [11] it was 1.98; in experiment [12], 3. The PBM binding z-score in [13] is 0.169; in experiment [14], 0.237; in experiment [15], 1.68; in [16] it was 2.95; in experiment [17], -0.306; in experiment [18] it was 2.74. Moreover, the results for the PBM binding z-score in [19] and in [20] were -0.373 and 3.68, respectively.
In the case of CCAGACAGGTGAAAGATAACTCAGTCTGGTACGC, the PBM binding z-score in [1] was -0.034; in experiment [2], 0.0578; in [3] it was -0.199; in [4], -0.0465; in experiment [5], -0.465; in experiment [6], 0.902. The PBM binding z-score in experiment [7] was determined as 1.27; in experiment [8], 1.47; in experiment [9], 0.306; in [10], 1; in [11], 1.22; in experiment [12], 0.571. The PBM binding z-score in [13] is -0.176; in experiment [14] it was -0.498; in experiment [15], 0.844; in experiment [16] it was -0.0544; in experiment [17], 0.127; in experiment [18], 0.381. The PBM binding z-score is 0.87 in [19] and 0.534 in experiment [20].
